For 38 molecules, growth results are on record in PubChem BioAssay (NCI).

About 83,000 compounds went through this panel and 20% of them were active in at least one assay; those are over-represented in the sample as a whole.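 Note: values are percent growth. 100 is the growth of untreated cells, values between 100 and 0 indicate rising inhibition; between -100 and 0 indicates cell death.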 A number with no mark means an inactive call. Calls of active or inactive are those of the source. Rule for the calls: active = growth percent below 10; inactive = the rest.

The test system of one assay is LOX IMVI melanoma. The experiment in a line: NCI-60 one-dose screen, 48 h (100 = growth as untreated, 0 = no growth, -100 = all killed). The settings on record: 10 µM.
Turning to `Cc1nnc2c3nnc(-c4ccc(Cl)cc4)n3c3ccccc3n12`, the growth is 97.2%. Still for that read-out and setting: to `Nc1ccc(Sc2ccc3c4c2cccc4c(=O)n2c4ccccc4nc32)cc1` belongs 29.2%. On to `COc1cccc(C(=O)NNc2nc(N3CCN(C4CCCCC4)CC3)nc(N3CCN(C(c4ccccc4)c4ccccc4)CC3)n2)c1`, for which the growth is 7.83% (active). Still for that read-out and setting: then `Cc1ncc([N+](=O)[O-])n1CCOc1ccc(C(=O)/C=C/c2ccc(C(F)(F)F)cc2)cc1`, with 57.3%. The same measure, in the same setting: then `O=C(CCc1ccccc1)N1CCN(C(=O)CCc2ccccc2)CC1`, with 95%.

In a further assay the test system is SK-MEL-28 melanoma. The description is as above. As to conditions: 10 µM.
As to `CCOC(=O)[C@@H]1[C@H](c2ccccc2)[C@H]([N+](=O)[O-])[C@H](c2cn(-c3ccccc3)nc2C)N1Cc1ccccc1`, the growth was 85.4%. The same measure, in the same setting: to `O=S(=O)(NC1c2ccccc2Oc2ccccc21)c1cc(Cl)ccc1Cl` belongs 110%; to `O=C(O)CCCCSCCCCC(=O)O`, 114%. On the same count and under the same terms, then `COc1ccc(OC)c([N+](=O)[O-])c1C=O`, with 103%. On the same count and under the same terms, then `c1ccc(CC(NCCNC(Cc2ccccc2)c2ccccc2)c2ccccc2)cc1` (stereo not drawn), with 50.2%; and `COc1ccc(-c2nsc3c2NC(=O)CC3c2cccc(Cl)c2)cc1` (stereo not drawn), with 49.8%. With `Oc1ccc(/C=N\Nc2ccccn2)c(O)c1`, the growth is 64.5%. Still for that read-out and setting: then `O=c1ccc2nc(-c3ccccc3)nn(-c3ccccc3)c-2c1`, with 26.4%; and `COc1ccc2nc(C)cc(Nc3ccc(Cl)cc3)c2c1`, with 105%.

In the case of `COc1c(-c2c3sc(=O)[nH]c3nc3c2c(=O)[nH]n3C(C)C)cc2c(c1OC)OCO2`, the growth was 112%. The same measure, in the same setting: then `Fc1cc(-c2ncc(-c3cc(F)c(F)c(F)c3)c(NC3CCCCCC3)n2)cc(F)c1F`, with 98.4%; and `COc1ccc(NC(=O)CCn2cnc3c(cc(-c4ccccc4)n3-c3ccccc3)c2=O)cc1`, with 101%; and `N#CCC1CCCC1`, with 97.6%. The same measure, in the same setting: to `COc1ccc(-c2nnc(COc3ccc(NC(=O)Nc4cccc(C(F)(F)F)c4)cc3F)o2)cc1` belongs 73.4%; to `COc1ccc(/C=C2\SC(=S)N(CCCN3CCOCC3)C2=O)c(OC)c1`, 106%; to `COc1cc2nc(Sc3sc(N)nc3C)n(-c3ccc(Oc4ccccc4)cc3)c(=O)c2cc1OC`, 97.9%. Still for that read-out and setting: then `Cc1ccc2oc(=O)cc(/C(=C3/C=CC=N3)c3ccc[nH]3)c2c1`, with 27.7%; and `Nc1ccccc1NC(=O)CCCCCCC(=O)Nc1ccc2c(c1)/C(=C/c1ccc[nH]1)C(=O)N2`, with 42.7%. In the case of `COc1ccccc1Cn1cc2c(c1-c1ccccc1)CCc1cnoc1-2`, the growth was 58.3%. For `COc1cc(-c2nc3ccc(C)cc3[nH]2)ccc1OCc1nnc(-c2ccc(CC(C)C)cc2)o1`, the growth was 87.8%. Same read-out and setting: to `C[n+]1c(/C=C/c2c[nH]c3ccccc23)ccc2ccccc21` belongs 84.8%; to `COc1cc(Cl)cc(-c2nn(-c3cccc(NC(=O)Nc4cccc(C(F)(F)F)c4)c3)cc2-c2ccncc2)c1`, 14.1%; to `COc1cc(/C=C/C(=O)c2cc(-c3ccc(F)cc3)ccc2O)cc(OC)c1OC`, 100%. On the same count and under the same terms, then `Cc1ccc2c(c1)-c1cc(C)nn1-c1ccc(C#N)cc1O2`, with 70.3%; and `C=CCNC(=S)NN`, with 104%; and `N/C(=N\O)c1cn(C2OC(CO)C(O)C2O)c2ncnc(N)c12` (stereo not drawn), with -53.3% (active).

Turning to `CC(=O)c1c(O)cc2c3c1OC(C)(C)C1CCC(C)(CC31)O2` (stereo not drawn), the growth was 111%. Still for that read-out and setting: then `CC(=O)Nc1ccc(Sc2ccc(NC(C)=O)cc2)cc1`, with 102%; and `CC(=O)N(O)c1ccc(/C=C/c2ccccc2)cc1`, with 75.4%. The same measure, in the same setting: then `CCOc1nc(-c2ccccc2)cc2c(O)c(C(=O)N/N=C/c3ccc(OC)cc3)[nH]c(=O)c12`, with 114%.

Turning to `CNC(=S)Sc1ccc([N+](=O)[O-])cc1[N+](=O)[O-]`, the growth is 66.1%. Regarding `O=C(COc1ccc(Cl)cc1Cl)Oc1coc(CSc2nc3ccccc3s2)cc1=O`, the growth was 131%. The same measure, in the same setting: then `COc1ccc(Cn2cc3c(c2-c2ccccc2)CC(C)(C)c2cnoc2-3)cc1`, with 58.7%; and `Cc1nnc2c3nnc(-c4ccc(Cl)cc4)n3c3ccccc3n12`, with 104%; and `Nc1ccc(Sc2ccc3c4c2cccc4c(=O)n2c4ccccc4nc32)cc1`, with 73.7%. On the same count and under the same terms, then `COc1cccc(C(=O)NNc2nc(N3CCN(C4CCCCC4)CC3)nc(N3CCN(C(c4ccccc4)c4ccccc4)CC3)n2)c1`, with 64.3%.

Consider `Cc1ncc([N+](=O)[O-])n1CCOc1ccc(C(=O)/C=C/c2ccc(C(F)(F)F)cc2)cc1`, for which the growth was 88.2%. Still for that read-out and setting: to `O=C(CCc1ccccc1)N1CCN(C(=O)CCc2ccccc2)CC1` belongs 108%.
